Key:
Details in all cases: concentration: 1 μM, replicates: in singlicate; n = 1
PCTK2 = test system: T1, PCTK2
T1 construct: gene CDK17

PCTK3 = test system: T2, PCTK3
T2 construct: gene CDK18

PDGFRA = test system: PDGFRA
PDGFRB = test system: PDGFRB
PDPK1 = test system: PDPK1
PFTAIRE2 = test system: PFTAIRE2
PFTK1 = test system: T3, PFTK1
T3 construct: gene CDK14

PHKG1 = test system: PHKG1
PHKG2 = test system: PHKG2
PIK3C2B = test system: PIK3C2B
PIK3C2G = test system: PIK3C2G
PIK3CA = test system: PIK3CA
PIK3CB = test system: PIK3CB
PIK3CD = test system: PIK3CD
PIK3CG = test system: PIK3CG
PIK4CB = test system: T4, PIK4CB
T4 construct: gene PI4KB

PIKFYVE = test system: PIKFYVE
PIM1 = test system: PIM1
PIM2 = test system: PIM2
PIM3 = test system: PIM3
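Note: KINOMEscan kinase panel screen.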

Row | SMILES | %Inh (PCTK2) [%] | %Inh (PCTK3) [%] | %Inh (PDGFRA) [%] | %Inh (PDGFRB) [%] | %Inh (PDPK1) [%] | %Inh (PFTAIRE2) [%] | %Inh (PFTK1) [%] | %Inh (PHKG1) [%] | %Inh (PHKG2) [%] | %Inh (PIK3C2B) [%] | %Inh (PIK3C2G) [%] | %Inh (PIK3CA) [%] | %Inh (PIK3CB) [%] | %Inh (PIK3CD) [%] | %Inh (PIK3CG) [%] | %Inh (PIK4CB) [%] | %Inh (PIKFYVE) [%] | %Inh (PIM1) [%] | %Inh (PIM2) [%] | %Inh (PIM3) [%]
1 | COc1cc(Nc2nccc(N3CCC(NC(=O)Nc4cccc(C(C)=O)c4)C3)n2)cc(OC)c1OC (stereo not drawn) [GSK1379753] | 26 | 0 | 0 | 77 | 0 | 0 | 23 | 0 | 2 | 0 | 0 | 5 | 0 | 46 | 20 | 78 | 0 | 0 | 0 | 0
2 | CC(=O)Nc1nc2cnc(Nc3cc(NC(=O)c4cccc(C5(C#N)CC5)c4Cl)ccc3C)nc2s1 | 9 | 0 | 97.7 | 100 | 1 | 23 | 0 | 12 | 17 | 0 | 27 | 0 | 12 | 14 | 0 | 0 | 0 | 2 | 4 | 0
3 | c1ccc(Oc2ccc(Nc3ccnc4cc(-c5ccc(CNCCN6CCOCC6)o5)ccc34)cc2)nc1 [GW567145] | 0 | 2 | 65 | 89 | 0 | 6 | 11 | 3 | 0 | 0 | 0 | 0 | 0 | 0 | 0 | 0 | 50 | 0 | 0 | 0
4 | COc1cccc(C(=O)Nc2cccc(Oc3ccc4nc(NC(=O)C5CC5)cn4n3)c2)c1 | 0 | 12 | 99.9 | 100 | 0 | 8 | 4 | 0 | 0 | 0 | 1 | 0 | 0 | 0 | 0 | 0 | 0 | 9 | 11 | 17
5 | Oc1cc(Nc2ccnc3cc(I)ccc23)ccc1F [GW552771] | 0 | 15 | 19 | 49 | 0 | 0 | 0 | 0 | 0 | 0 | 0 | 0 | 0 | 19 | 0 | 20 | 13 | 8 | 0 | 0
6 | COC(=O)Nc1nc2cc(Oc3ccc(NC(=O)Nc4cc(C(F)(F)F)ccc4F)cn3)ccc2[nH]1.Cl.Cl [GW681170] | 16 | 16 | 94.7 | 99.8 | 0 | 68 | 21 | 0 | 0 | 0 | 0 | 0 | 5 | 0 | 0 | 0 | 0 | 9 | 0 | 0
7 | Cl.c1ccc(-c2ccc3c(Nc4ccc5[nH]ncc5c4)ccnc3c2)nc1 [GW440137] | 14 | 20 | 90 | 89 | 0 | 12 | 19 | 0 | 0 | 3 | 0 | 6 | 0 | 2 | 5 | 0 | 7 | 0 | 0 | 9
8 | O=c1[nH]cc(-c2ccc(N3CCOCC3)cc2)c2sc(-c3cn[nH]c3)cc12 [GSK2276055] | 28 | 15 | 32 | 63 | 0 | 34 | 42 | 0 | 6 | 9 | 0 | 21 | 11 | 3 | 21 | 8 | 31 | 77 | 51 | 67
9 | CN1CCN(CCCNc2nccc(-c3c(-c4ccc(F)cc4)nn4cc(C(F)(F)F)ccc34)n2)CC1 [GW621581] | 0 | 12 | 0 | 10 | 3 | 13 | 0 | 0 | 0 | 0 | 3 | 0 | 0 | 10 | 0 | 1 | 95.6 | 10 | 0 | 0
10 | Cc1ccc(C(=O)N2CC[C@@H](O)C2)cc1-n1c(C)cc(OCc2ccc(F)cc2F)c(Br)c1=O | 0 | 7 | 4 | 77 | 30 | 2 | 12 | 0 | 0 | 0 | 0 | 0 | 0 | 0 | 0 | 0 | 28 | 0 | 7 | 1
11 | Cn1cc(-c2ccc3c(c2)CCN3C(=O)Cc2cccc(Cl)c2)c2c(N)ncnc21 [GSK2606590] | 0 | 7 | 84 | 100 | 40 | 18 | 32 | 17 | 0 | 89 | 0 | 0 | 15 | 0 | 39 | 0 | 0 | 31 | 0 | 8
12 | Cc1ccc(C)c(NC(=O)NC2CCN(c3ccnc(Nc4ccc(F)cc4)n3)C2)c1 (stereo not drawn) [GSK1379720] | 0 | 10 | 0 | 4 | 0 | 4 | 0 | 0 | 0 | 0 | 0 | 0 | 0 | 8 | 0 | 0 | 0 | 15 | 0 | 0
13 | Cl.Cl.NCC(C(=O)Nc1cc(Br)c(-c2ccnc3[nH]ccc23)s1)c1ccccc1 (stereo not drawn) [GSK1269851] | 6 | 0 | 0 | 38 | 0 | 24 | 28 | 49 | 0 | 0 | 0 | 0 | 0 | 0 | 0 | 9 | 0 | 19 | 0 | 0
14 | COc1cc(Nc2nccc(N3CCC(NC(=O)c4cc5ccccc5s4)C3)n2)cc(OC)c1OC (stereo not drawn) [GSK1379760] | 9 | 20 | 0 | 44 | 50 | 7 | 0 | 12 | 0 | 0 | 0 | 0 | 0 | 14 | 0 | 0 | 6 | 16 | 0 | 3
15 | CN(C)Cc1ccc(-c2ccc3c(Nc4ccc(Oc5ccccn5)cc4)ccnc3c2)o1 [GW567148] | 0 | 0 | 82 | 98.7 | 0 | 0 | 0 | 2 | 0 | 0 | 0 | 0 | 0 | 0 | 0 | 0 | 0 | 0 | 0 | 0
16 | COc1cccc(NC(=O)NC2CCN(c3ccnc(Nc4cc(OC)c(OC)c(OC)c4)n3)C2)c1 (stereo not drawn) [GSK1379763] | 25 | 21 | 28 | 83 | 0 | 9 | 5 | 0 | 0 | 0 | 0 | 0 | 0 | 51 | 8 | 78 | 0 | 0 | 0 | 0
17 | O=C(O)C(F)(F)F.O=C(O)C(F)(F)F.O=c1[nH]ccc2nc(N[C@@H]3CCCNC3)nc(Nc3ccc(S(=O)(=O)N4CCOCC4)cc3)c12 [GSK2177277] | 98.3 | 96.2 | 97.5 | 100 | 100 | 61 | 65 | 97.7 | 94.7 | 51 | 0 | 0 | 0 | 0 | 80 | 59 | 69 | 97.5 | 98.8 | 99.8
18 | COC(=O)Nc1nc2ccc(Oc3ccc(NC(=O)Nc4cc(C(F)(F)F)ccc4F)cc3)cc2n1C.Cl [GW692089] | 0 | 12 | 78 | 100 | 0 | 6 | 4 | 0 | 0 | 0 | 4 | 0 | 0 | 0 | 0 | 0 | 6 | 0 | 24 | 0

From paper PMC5540273 (PLoS ONE, 2017)
